Results from PubChem BioAssay (Tox21).
Inconclusive results are not listed. Calls of active or inactive are those of the source. Calls follow the shape of the dose curve; as a rule, active = well fitted cell-killing curve with a large enough effect in the repeat runs; inconclusive = weak or mixed curves, or effect the other way; inactive = flat fitted curve, though single readings scatter.

Assay: cAMP Responsive Elements (CRE) small molecule antagonists, cell-based qHTS assay: qHTS cell viability counter screen (AID 2060913); also: nearly all actives have a fitted effect of over 40% in size
Details: CRE-bla HEK293T viability, CellTiter-Glo luminescence, 5 h; series mostly up to 92.4 µM; viability change, negative = cytotoxic: at the top concentration
How it was run: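 CRE-bla HEK293T cells (2,000/well, 18 h) given compound plus NKH477 0.25 uM final for 3 h at 37C; viability counter-screen by CellTiter-Glo luminescence in same wells after 30 min.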
% is scaled to controls: 0 for no effect and ±100 for the full control effect.

SMILES	viability change, negative = cytotoxic	Potency
CN1CCCCC1CCN1c2ccccc2Sc2ccc(S(C)=O)cc21 (stereo not given)	-3.57% [at 42.5 µM] (inactive)	
CN1C(C(=O)Nc2ccccn2)=C(O)c2ccccc2S1(=O)=O		inactive
Cc1[nH]cnc1-c1ccc(Cl)cc1	0.591% [at 42.5 µM] (inactive)	
CCCC[P+](C)(CCCC)CCCC	-15.8% (inactive)	
C1CCSC1	-22.8% (inactive)	
O=C(O)CCC(=O)Nc1ccc(S(=O)(=O)Nc2nccs2)cc1	-0.863% [at 42.5 µM] (inactive)	
C1CCCCCCCCCCC1	3.07% [at 18.9 µM] (inactive)	
CCCCCCCCCCCCN1CCOCC1	10.6% (inactive)	
Cc1cc(=O)c2c(O)c3c(O)cc(=O)c4c3c3c(cc(O)c1c23)C(C)(C)C=4O	-18.2% [at 18.9 µM] (inactive)	
O=c1cc(CO)occ1O	7.18% [at 42.5 µM] (inactive)	
CC(CNC1CCCCC1)OC(=O)c1ccccc1 (stereo not given)	1.52% [at 42.5 µM] (inactive)	
Cc1ccc(S(=O)(=O)NC(=O)NN2CC3CCCC3C2)cc1 (stereo not given)	-1.19% [at 42.5 µM] (inactive)	
c1cc(N(CC2CO2)CC2CO2)ccc1OCC1CO1 (stereo not given)		inactive
CCOC(=O)c1ccc(N)cc1		inactive
CC(C)COC(=O)c1ccc(N)cc1	6.18% [at 42.5 µM] (inactive)	
O=C(O)[C@H](O)c1ccccc1	-4.78% [at 42.5 µM] (inactive)	
CCc1cccc(CC)c1NC(=O)CN(CC(=O)O)CC(=O)O	0.58% [at 42.5 µM] (inactive)	
COC(Cc1ccccc1)OC	8.45% (inactive)	
C=C(C)C(=O)OCCCCCCCCCCOC(=O)C(=C)C	0.0871% (inactive)	
N#CCCCC(C#N)CCC#N (stereo not given)	-0.612% (inactive)	

SMILES	viability change, negative = cytotoxic	Potency
CCCCCCCCCCCCCCNCCO	-1.28% [at 42.5 µM] (inactive)	
CS(=O)(=O)c1ccc([C@@H](C[C@H]2CCC(=O)C2)C(=O)Nc2cnccn2)cc1Cl	-3.24% (inactive)	
CCN(C=O)CC	1.98% (inactive)	
CC(=O)CC(C)C	-0.855% (inactive)	
c1cc[nH]c1	3.26% (inactive)	
CC(C)(C)NC[C@H](O)COc1cccc2c1CCCC2=O	5.86% [at 42.5 µM] (inactive)	
CC1=C(C/C=C(\C)CCC[C@H](C)CCC[C@H](C)CCCC(C)C)C(=O)c2ccccc2C1=O	11.5% [at 42.5 µM] (inactive)	
C=CC(=O)N1CCOCC1	-5.76% (inactive)	
CCO[Si](CCCN=C=O)(OCC)OCC	13.3% (inactive)	
CC(C)c1ccc(C(C)C)cc1		inactive
CC1=C(C)C(=O)C(CCCCC#CCCCC#CCO)=C(C)C1=O	-6.88% [at 42.5 µM] (inactive)	
NS(=O)(=O)c1ccc(NC(=O)CCC(=O)O)cc1	-2.03% [at 42.5 µM] (inactive)	
CCCCCCCCCCCC[N+](C)(C)CCCS(=O)(=O)[O-]	-15.9% (inactive)	
CCC1Nc2cc(Cl)c(S(N)(=O)=O)cc2S(=O)(=O)N1 (stereo not given)	-1.54% [at 42.5 µM] (inactive)	
COc1cccc2c1C(=O)c1c(O)c3c(c(O)c1C2=O)C[C@@](O)(C(=O)CO)C[C@@H]3O[C@H]1C[C@H](N)[C@H](O[C@@H]2CCCCO2)[C@H](C)O1	11.5% [at 42.5 µM] (inactive)	
OCC(O)CN1CCN(c2ccccc2)CC1 (stereo not given)	0.444% [at 42.5 µM] (inactive)	
O=C1c2cccc(O)c2C(=O)c2c(O)cc(CO)cc21	-11.5% (inactive)	
CC(S)C(C)S (stereo not given)	-3.16% (inactive)	
c1cnc2c(n1)CCCC2	-0.21% (inactive)	
NCC(=O)O	-2.51% [at 18.9 µM] (inactive)	
